Test results published in PubChem BioAssay (EPA / NIEHS).
Inconclusive results are not listed. Activity calls are given as the source filed them. The calls were made as follows: active = hit-call score of the fitted dose curve at least 0.9, where 1 is the maximum; inconclusive = response in the unintended direction; inactive = score below 0.9.

target: Estrogen receptor beta (Homo sapiens) (UniProt Q92731); assay: OT_ER_ERbERb_0480: Odyssey Thera (OT) 8-hour HEK293T Protein-Complementation Assay for Estrogen Receptor-beta/-beta Homodimer (AID 2283357)
Sequence (Q92731 whole entry, looked up, the tested form may be a part): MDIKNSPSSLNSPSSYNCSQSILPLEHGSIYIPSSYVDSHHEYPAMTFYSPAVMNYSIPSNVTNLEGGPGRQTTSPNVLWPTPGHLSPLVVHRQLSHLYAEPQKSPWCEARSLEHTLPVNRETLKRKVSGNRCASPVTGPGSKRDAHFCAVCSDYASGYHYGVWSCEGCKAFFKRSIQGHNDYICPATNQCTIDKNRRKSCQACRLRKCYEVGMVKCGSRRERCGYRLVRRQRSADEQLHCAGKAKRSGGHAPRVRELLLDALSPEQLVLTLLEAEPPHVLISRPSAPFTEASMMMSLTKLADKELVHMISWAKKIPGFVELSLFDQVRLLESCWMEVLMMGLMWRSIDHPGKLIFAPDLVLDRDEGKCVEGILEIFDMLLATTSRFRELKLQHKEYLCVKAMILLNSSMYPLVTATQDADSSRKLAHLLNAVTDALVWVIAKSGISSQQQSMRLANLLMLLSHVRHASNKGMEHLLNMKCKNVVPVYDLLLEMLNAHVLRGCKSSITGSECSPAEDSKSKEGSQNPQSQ
Procedure: OT_ER_ERbERb_0480 is a cell-based assay that uses HEK293T, a human kidney cell line, with measurements taken at 8 hours after chemical dosing in a 384-well plate.OT_ER_ERbERb_0480 is one of one assay component(s) measured or calculated from the OT_ER_ERbERb_0480 assay. It is designed to make measurements of protein fragment complementation, a form of binding reporter, as detected with fluorescence intensity signals by Protein-fragment Complementation technology.Data from the assay component OT_ER_ERbERb_0480 was analyzed into 1 assay endpoint. This assay endpoint, OT_ER_ERbERb_0480, was analyzed in the positive analysis fitting direction relative to DMSO as the negative control and baseline of activity. Using a type of binding reporter, measures of receptor for gain-of-signal activity can be used to understand the binding at the pathway-level as they relate to the gene ESR2. Furthermore, this assay endpoint can be referred to as a primary readout, because the performed assay has only produced 1 assay endpoint. To generalize the intended target to other relatable targets, this assay endpoint is annotated to the nuclear receptor intended target family, where the subfamily is steroidal.
Protein-fragment complementation assay, or PCA, is a method for the identification and quantification of protein-protein interactions. In the PCA, the proteins of interest ("bait" and "prey") are each covalently linked to fragments of a third protein (e.g. DHFR, which acts as a "reporter"). Interaction between the bait and the prey proteins brings the fragments of the reporter protein in close proximity to allow them to form a functional reporter protein whose activity can be measured. The OT ER beta / ER beta assay is a homodimer PCA of the ligand binding domain (LBD; amino acids 310-547) of human ER beta stably expressed in HEK293T cells. […] Cells are fixed in 4 percent formaldehyde and stained with Draq5 (BioStatus) to identify cells prior to signal detection. Fluorescent signal in the basal state of the assay is very low and is primarily punctuate and cytoplasmic. Modulation of this assay is quantified as an increase in mean fluorescence intensity in the nucleus (for agonists) or in the nucleus and cytoplasm (antagonists) relative to vehicle controls, and can be quantified on a high content imaging device or a laser scanning cytometer. The latter instrument is favored for this assay because of the rapid mode of data acquisition, the ability to acquire data from the entire cell population in a well (as opposed to a fraction of the well on the high content devices) and the larger dynamic range typically achieved with this instrument. To assess sensitivity of the ER beta/ER beta LBD assay to ligand, cells were treated with the ER agonist 17- beta-estradiol (E2) in 10-point concentration- response format for 8 hours and monitored response on a laser scanning plate cytometer (Acumen eX3; TTP Lab Tech).

SMILES	outcome	AC50
CCCCCCCC1CCC(=O)O1 (stereo not given)	inactive	–
CCCOc1ccc(S(=O)(=O)N2CCN(CC)CC2)cc1-c1nc2c(CC)n(Cc3ccccn3)nc2c(=O)[nH]1	inactive	–
O=C(O)c1ccc2c(c1)nc(C(=O)NC1CCN(C3CC3)CC1)n2Cc1cc(-c2ccc(Cl)s2)on1	inactive	–
CCCc1ccccc1	inactive	–
CCCCCCOC(=O)CC(CC(=O)OCCCCCC)(OC(=O)CCC)C(=O)OCCCCCC	inactive	–
CCc1cccc(CC)c1N	inactive	–
CCN(CC)C(=S)SSC(=S)N(CC)CC	inactive	–
CCn1nc(C)c2c1C(=O)NCC(c1ccc(O)cc1)=N2	inactive	–
Cc1nc(-c2ccccn2)ncc1C(=O)Nn1cc(C)c2cc(F)ccc21	inactive	–
O=C(O)CO	inactive	–
OC[C@H]1O[C@@H]2O[C@H]3[C@H](O)[C@@H](O)[C@@H](O[C@H]4[C@H](O)[C@@H](O)[C@@H](O[C@H]5[C@H](O)[C@@H](O)[C@@H](O[C@H]6[C@H](O)[C@@H](O)[C@@H](O[C@H]7[C@H](O)[C@@H](O)[C@@H](O[C@H]1[C@H](O)[C@H]2O)O[C@@H]7CO)O[C@@H]6CO)O[C@@H]5CO)O[C@@H]4CO)O[C@@H]3CO	inactive	–
O=C(O)[C@H](O)[C@@H](O)C(=O)O	inactive	–
Cc1ncc([C@@H](CCCCCCc2ccc3c(n2)NCCC3)CC(=O)O)cn1	inactive	–
O=C(NO)C1(NS(=O)(=O)c2ccc(Oc3ccc(F)cc3)cc2)CCOCC1	inactive	–
c1ccc(C(O[C@@H]2CCCN(CCc3ccc4c(c3)OCO4)C2)c2ccccc2)cc1	inactive	–
COCc1nnc(-c2ccc[n+]([O-])c2)n1-c1c(Cl)c(Cl)cc2[nH]c(=O)c(=O)[nH]c12	inactive	–
CCOc1ccc2[nH]cc(C(=O)NCc3ccccc3)c(=O)c2n1	inactive	–
NNC(=O)c1ccncc1	inactive	–
Cc1nccn1-c1ccc(Sc2cccc(C3(C(N)=O)CCOCC3)c2)cc1	–	32.3 µM (active)
C=CCc1cc(S(=O)(=O)c2ccc(O)c(CC=C)c2)ccc1O	inactive	–

SMILES	outcome	AC50
CCCCCCCCCCCCCCO	inactive	–
O=S1(=O)CCCO1	inactive	–
OCC(CO)(CO)CO	inactive	–
c1ccc2c(c1)-c1cccc3c1c-2cc1ccccc13	inactive	–
O=C(O)c1cccc(C[C@@H]2COc3ccc(OCc4nc5cc(F)ccc5s4)cc3[C@@H]2O)c1	inactive	–
NC(N)=O	inactive	–
Cc1ccc(S(=O)(=O)NC(=O)NN2CCCCCC2)cc1	inactive	–
CC(C)C(=O)Nc1ccc([N+](=O)[O-])c(C(F)(F)F)c1	inactive	–
CC(C)CC(C)O (stereo not given)	inactive	–
CCCCCCCCCCCCCCCCOS(=O)(=O)O	inactive	–
CC[C@H](C)C(=O)O[C@H]1C[C@H](O)C=C2C=C[C@H](C)[C@H](CC[C@@H](O)C[C@@H](O)CC(=O)O)[C@H]21	inactive	–
OCCOCCOCCO	inactive	–
NC(=O)N(O)[C@@H]1COc2cc(OCc3ccccc3)ccc21	inactive	–
COc1cc2c(c(OC)c1OC)-c1ccc(OC)c(=O)cc1[C@@H](NC(C)=O)CC2	inactive	–
CC(C)c1nnc2ccc(-c3ocnc3-c3cc(F)ccc3F)cn12	inactive	–
CCCCCCCC/C=C\CCCCCCCC(=O)OC[C@@H](O)[C@H]1OC[C@H](O)[C@H]1O	inactive	–
CCCCCCCCCC	inactive	–
OC[C@H]1O[C@@](CO)(O[C@H]2O[C@H](CO)[C@@H](O)[C@H](O)[C@H]2O)[C@@H](O)[C@@H]1O	inactive	–
Cn1cc[nH]c1=S	inactive	–
CCCCC(CC)C(=O)OCCOCCOCCOC(=O)C(CC)CCCC (stereo not given)	inactive	–
